Source: PubChem BioAssay (several laboratories)
A selection: hits, their analogues and other compounds. The true share with any hit is near 1.5%.
PKA inh = inhibitors of human PKA kinase activity, primary screen, biochemical, ATP-depletion luminescence, Kemptide substrate | AID 524, 2006 | inhibition, % at 6 µM | PKA Kemptide phosphorylation, Kinase-Glo ATP luminescence | 65,000 compounds, 0.1% hits;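 active = inhibition above the screen-wide mean inhibition plus 3 SD, cut at about 21% in these data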
SK-BR-3 tox 24h = SK-BR-3 proliferation inhibitors, primary screen, cell-based, human, 24 h | SK-BR-3 viability, CellTiter-Glo ATP luminescence; hits give low values | 41,000 compounds, 0.47% hits | viability, % at 10 µM;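 active = viability at or below the median of all test compounds minus 3 SD, in both replicates if run twice, cut at about 45% in these data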;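 also: 100% = median untreated cell wells and 0% = median positive control drug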
ROCK2 blocker = inhibitors of human ROCK2 kinase, primary screen, biochemical, high-throughput, luminescence; Rho-associated protein kinase 2 (Homo sapiens), O75116; purified ROCK2, Kinase-Glo ATP depletion luminescence; inhibition, % at 6 µM; 60,000 compounds, 0.35% hits; AID 604, 2007;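 active = inhibition above the screen-wide mean inhibition plus 3 SD, cut at about 18% in these data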;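 also: plate controls were DMSO wells for no effect and Y-27632 control wells after no-enzyme background subtraction for full effect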
HER2 expr 66K = inhibitors of Her2 protein expression, primary screen, SKBR-3 cells, AlphaScreen, 66K library; Receptor tyrosine-protein kinase erbB-2 (Homo sapiens), P04626; SKBR-3 HER2 protein level, 18-24 h; hits give low values; HER2 level % of control, % at 10 µM; 65,000 compounds, 0.69% hits; AID 645, 2007;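 active = HER2 level under 5% of the carrier-only control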;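 also: 100% = DMSO carrier and 0% = 500 nM PU-H71 HSP90 inhibitor; lower value means stronger loss of Her2 protein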
Target sequence (P04626 whole entry, looked up): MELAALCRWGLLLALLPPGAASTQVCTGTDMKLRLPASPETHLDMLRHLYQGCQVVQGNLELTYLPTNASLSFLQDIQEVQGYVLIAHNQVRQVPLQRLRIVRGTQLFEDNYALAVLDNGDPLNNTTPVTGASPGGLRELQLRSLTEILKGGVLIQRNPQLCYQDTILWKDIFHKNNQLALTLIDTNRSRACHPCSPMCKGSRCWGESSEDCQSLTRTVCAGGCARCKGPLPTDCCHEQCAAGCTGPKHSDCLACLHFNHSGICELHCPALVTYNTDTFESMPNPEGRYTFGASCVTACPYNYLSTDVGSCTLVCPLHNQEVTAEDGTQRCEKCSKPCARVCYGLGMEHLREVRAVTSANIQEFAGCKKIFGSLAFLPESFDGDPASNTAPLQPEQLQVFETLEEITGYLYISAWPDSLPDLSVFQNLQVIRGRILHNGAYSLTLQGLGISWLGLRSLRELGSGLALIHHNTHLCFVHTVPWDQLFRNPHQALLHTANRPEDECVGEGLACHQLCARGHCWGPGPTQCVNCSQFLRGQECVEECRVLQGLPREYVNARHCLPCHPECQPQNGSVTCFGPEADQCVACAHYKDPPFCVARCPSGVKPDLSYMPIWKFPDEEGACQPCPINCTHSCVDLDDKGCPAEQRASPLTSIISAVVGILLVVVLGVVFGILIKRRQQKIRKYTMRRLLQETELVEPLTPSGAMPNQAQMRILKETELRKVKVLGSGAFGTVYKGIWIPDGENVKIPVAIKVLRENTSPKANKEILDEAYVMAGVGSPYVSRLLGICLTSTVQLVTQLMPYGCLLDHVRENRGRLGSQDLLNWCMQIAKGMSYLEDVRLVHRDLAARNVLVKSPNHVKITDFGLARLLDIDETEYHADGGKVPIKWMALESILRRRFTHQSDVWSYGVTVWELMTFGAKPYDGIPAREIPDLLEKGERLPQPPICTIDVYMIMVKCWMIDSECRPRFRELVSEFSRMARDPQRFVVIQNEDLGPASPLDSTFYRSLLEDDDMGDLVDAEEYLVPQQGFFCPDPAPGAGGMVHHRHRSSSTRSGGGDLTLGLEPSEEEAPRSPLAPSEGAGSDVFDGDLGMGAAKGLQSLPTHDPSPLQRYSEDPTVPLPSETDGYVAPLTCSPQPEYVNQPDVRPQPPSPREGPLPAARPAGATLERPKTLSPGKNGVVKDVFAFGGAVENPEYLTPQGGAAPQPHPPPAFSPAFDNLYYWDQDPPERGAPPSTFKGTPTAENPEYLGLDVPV
JNK3 blocker = JNK3 kinase activity inhibitors, primary screen, biochemical, human, purified enzyme; HTS; 60,000 compounds, 0.61% hits; Mitogen-activated protein kinase 10 (Homo sapiens), P53779; inhibition, % at 8 µM; in the data active = inhibition above about 17%;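 also: 0% = DMSO and 100% = reference inhibitor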
* hit, by the source's call; / = no result given.

SMILES	PKA inh	SK-BR-3 tox 24h	ROCK2 blocker	HER2 expr 66K	JNK3 blocker
O=C1CCCC(O)=C1C=Nc1ccc(O)cc1	4	/	0	124	6
CCn1c(CSc2ncccn2)nnc1SCC(=O)N1CCc2ccccc21	0	87	4	83	-1
Cc1ccc2[nH]c(C)c(CN(C)C3CCN(C)CC3)c(=O)c2c1	10	26*	10	87	2
Cc1cc(NC(=O)COC(=O)c2n[nH]c3ccccc23)no1	10	/	3	97	23*
CCN1CCN(c2ccc(-n3c(C)nc4c(cnn4-c4ccccc4Cl)c3=O)cc2)CC1	11	/	3	136	0
CS(=O)(=O)N1CCN(c2ccccc2NC(=O)Cc2ccc(Cl)cc2)CC1	9	73	6	100	8
C/C=C(\C)CN1CCc2cc(OC)c(OC)cc2C1	4	/	9	115	7
O=C(O)c1ccc2c3c(ncnc13)-c1ccccc1C2=O	4	44*	-3	-16*	-12
c1coc(-c2nc3c4c5c(sc4ncn3n2)CCCC5)c1	4	89	6	55	1
c1ccc(Nc2nc(-c3cccs3)cs2)nc1	0	122	0	59	-1
O=C(Nc1nc2n(n1)C(c1ccccc1)C=C(c1ccccc1)N2)c1ccco1 (stereo unspecified)	0	/	1	-23*	0
O=S1(=O)C=C(Sc2nnc(-c3ccccc3)o2)c2ccccc21	1	1.4*	1	-9.4*	-1
O=C(Cc1ccc2cccnc2c1)c1ccc(O)cc1O	0	/	4	116	9
O=C(CSc1nc2ccccc2c(=O)[nH]1)N1CCOCC1	7	24*	1	118	-1
O=C1CCC(C(=O)NC2(C(=O)NC3CCCCC3)CCCCC2)N1 (stereo unspecified)	5	28*	/	96	/
Oc1ccc(N=Cc2ccc(-c3cccs3)s2)cc1	5	/	1	-22*	-8
COCc1cc(C)nc(N)c1C#N	-2	107	2	97	-2
CCn1cc(S(=O)(=O)CC(=O)N2CCc3ccccc32)c2ccccc21	8	/	2	1.6*	-5
O=C(CCc1ccccc1)Nc1cc(Cl)ccc1O	/	84	/	49	/
C=C(C)COc1ccc(-c2ncncc2Oc2ccc(OC)cc2)c(O)c1	1	92	-2	110	-4
N#Cc1sc2nc3c(c(-c4ccco4)c2c1N)CCCC3	0	87	-1	95	17*
COc1ccc(-c2nc(CN3CCC(C(=O)N4CCc5ccccc54)CC3)c(C)o2)cc1OC	-2	/	3	97	-3
CCOC(=O)CCCc1sc(N)nc1-c1[nH]c(=O)[nH]c1C	-4	/	-2	125	25*
CNC(=O)c1c(C)nc(SCC(=O)NCc2ccc(OC)cc2)c(C#N)c1-c1ccco1	3	/	3	-33*	1
Fc1cc2nc(-c3ccncc3)[nH]c2cc1F	24*	95	/	90	/
SMILES	PKA inh	SK-BR-3 tox 24h	ROCK2 blocker	HER2 expr 66K	JNK3 blocker
COc1ccc(OC)c(S(=O)(=O)N2c3cc(F)ccc3CCC2C)c1 (stereo unspecified)	3	80	2	83	8
CCOc1ccc(/C(O)=C2\C(=O)C(=O)N(c3cc(C)on3)C2c2ccccc2OC)cc1 (stereo unspecified)	5	109	3	-22*	21*
O=S1(=O)Nc2c(ccc3cccnc23)-c2ccccc21	2	85	4	-8.0*	-4
COc1ccc(COC(=O)C2=C(C)NC(=O)NC2c2ccc(O)c(OC)c2)cc1 (stereo unspecified)	8	118	3	129	27*
Clc1ccc(-n2nnnc2Sc2ncnc3sccc23)cc1	5	/	3	-11*	1
O=C1C(C2=C(O)c3ccccc3C2=O)=Nc2ccccc21	2	/	5	-16*	3
